Test results taken from PubChem BioAssay (EPA / NIEHS).
The source holds several records for some structures; these can differ, active in one and inactive in another. Active and inactive are the calls of the source. How the source made its calls: active means hit-call score of the fitted dose curve at least 0.9, where 1 is the maximum; inactive means score below 0.9.

read-out: Plasminogen activator inhibitor-1 (PAI1), SERPINE1 (gene 5054); test: BSK_MyoF_PAI1: BioMAP Diversity Plus: MyoF Assay for Plasminogen activator inhibitor-1 (PAI1) Biomarker Activity (AID 2284256); conditions: primary human lung fibroblasts
Method: BSK_MyoF is a cell-based, multiplexed-readout assay that uses lung fibroblasts, […], with measurements taken at 24 hours after chemical dosing in a microplate: 96-well plate.BSK_MyoF_PAI1 is an assay component measured in the BSK_MyoF assay. It measures PAI-1 antibody related to regulation of gene expression using ELISA technology.Data from the assay component BSK_MyoF_PAI1 was analyzed at the endpoint, BSK_MyoF_PAI1, in the positive analysis fitting direction relative to DMSO as the negative control and baseline of activity. Using a type of binding reporter, gain or loss-of-signal activity can be used to understand protein changes. To generalize the intended target to other relatable targets, this assay endpoint is annotated to the 'cytokine' intended target family, where the subfamily is 'plasmogen activator inhibitor'.
The levels of cell surface (or secreted, indicated by the prefix "s") biomarker endpoints were measured by ELISA. Overt cytotoxicity to cells in confluent adherent cultures (all systems other than the BT system) was assessed by measuring total protein levels using sulforhodamine B (SRB) staining in parallel cultures at the time of biomarker measurements, indicated as SRB endpoints. For proliferation assays for adherent cell types, individual cell types are cultured at sub-confluence and relative cell numbers quantified by SRB staining at time points optimized for each system (48 h: 3C and CASM3C systems; 72 h: BT and HDF3CGF systems; 96 h: SAg system). SRB was performed by staining cells with 0.1% SRB after fixation with 10% TCA and reading wells at 560 nm.Viability and proliferation of PBMC (T cells) was quantified by Alamar Blue reduction for the SAg and BT systems. For PBMC viability (referred to as PBMC Cytotoxicity within the assay endpoint names), cells were plated (75,000/well in a 96-well plate) and then chemical samples added for 1 h before addition of activators, SEB and TSST-1 (20 ng/mL final concentration each). Cells were incubated for 90 h. Then, Alamar Blue (20 uL/well) (Invitrogen, Cat DAL1100) was added for 6 h, and the plates were read with a fluorescence microplate reader at 546/580 nm (excitation/emission). For PBMC proliferation, cells were plated and activated as above but incubated for only 16 h prior to addition of Alamar Blue. Plates were read after 6 h.

Row | SMILES | AC50 | outcome
1 | OCC(F)(F)OC(F)(F)C(F)(F)OC(F)(F)C(F)(F)OC(F)(F)F | 20.9 µM (active) | inactive
2 | CCOP(=S)(S)OCC | – | inactive
3 | C=CC(=O)OCC(F)(F)C(F)F | – | inactive
4 | CC(C)(C)c1ccccc1OP(=O)(Oc1ccccc1)Oc1ccccc1 | 20 µM (active) | –
5 | OCC(F)(F)OC(F)(F)C(F)(F)OC(F)(F)C(F)(F)OC(F)(F)CO | – | inactive
6 | O=C(O)C(F)(F)OC(F)(F)C(F)(F)OC(F)(F)C(=O)O | – | inactive
7 | O=S1(=O)OCC2C(CO1)C1(Cl)C(Cl)=C(Cl)C2(Cl)C1(Cl)Cl (centres undefined) | – | inactive
8 | CC(C)Nc1ccc(Nc2ccccc2)cc1 | 30.6 µM (active) | –
9 | NC(=O)C(F)(F)C(F)(F)F | – | inactive
10 | C=CC(=O)OCC(CC)(COC(=O)C=C)COC(=O)C=C | 2.7 µM (active) | –
11 | OCC(F)(F)OC(F)(F)C(F)(F)OC(F)(F)CO | – | inactive
12 | CCCCC(CC)COP(=O)(Oc1ccccc1)Oc1ccccc1 (centres undefined) | 16 µM (active) | –
13 | CCCCC(CC)COC(=O)c1c(Br)c(Br)c(Br)c(Br)c1C(=O)OCC(CC)CCCC (centres undefined) | – | inactive
14 | COC(=O)C(F)(F)C(F)(F)OC(F)(C(F)(F)F)C(F)(F)OC(F)=C(F)F (centres undefined) | – | inactive
15 | ClC(Cl)=C(c1ccc(Cl)cc1)c1ccccc1Cl | 9.39 µM (active) | –
16 | O=C(O)C(F)(OC(F)(F)C(F)(F)C(F)(F)F)C(F)(F)F (centres undefined) | – | inactive
17 | CCOP(=S)(NC(C)C)Oc1ccccc1C(=O)OC(C)C (centres undefined) | – | inactive
18 | N#Cc1c(-c2ccc(Cl)cc2)[nH]c(C(F)(F)F)c1Br | 20 µM (active) | –
19 | O=C(O)C=CC(F)(C(F)(F)F)C(F)(F)F | – | inactive

Row | SMILES | AC50 | outcome
20 | CCCCOCCOP(=O)(OCCOCCCC)OCCOCCCC | 0.0918 µM (active) | –
21 | Nc1ccc([N+](=O)[O-])cc1Cl | – | inactive
22 | Cc1c([N+](=O)[O-])cc2c(c1[N+](=O)[O-])C(C)(C)CC2(C)C | – | inactive
23 | Cc1ccc2c(c1N)C(=O)c1ccccc1C2=O | – | inactive
24 | COP(N)(=S)OC | – | inactive
25 | O=S(=O)(F)C(F)(F)C(F)(F)C(F)(F)C(F)(F)C(F)(F)C(F)(F)C(F)(F)C(F)(F)F | – | inactive
26 | c1ccc2c(c1)sc1ccccc12 | – | inactive
27 | CC(O)C(F)(F)C(F)(F)F (centres undefined) | – | inactive
28 | O=C(O)C(F)(F)C(F)(F)C(=O)O | – | inactive
29 | CCOP(=S)(OCC)SCS(=O)(=O)CC | – | inactive
30 | O=C(O)C(F)(F)OC(F)(F)C(F)(F)OC(F)(F)F | – | inactive
31 | FC(F)(F)C(F)(C(F)(F)F)C(F)(F)C(F)(F)CC1CO1 (centres undefined) | – | inactive
32 | COP(=O)(O)OC | – | inactive
33 | CCOP(=S)(OCC)SCn1nnc2ccccc2c1=O | – | inactive
34 | CC(Cl)CN(C)C (centres undefined) | 0.016 µM (active) | –
35 | N#Cc1cc([N+](=O)[O-])ccc1N | – | inactive
36 | CCOP(=S)(OCC)SCSc1ccc(Cl)cc1 | 3.97 µM (active) | –
37 | O=c1ssc(Cl)c1Cl | 11.1 µM (active) | –
38 | O=P(OCC(Br)CBr)(OCC(Br)CBr)OCC(Br)CBr (centres undefined) | – | inactive
